This is a sample that favours compounds with a hit; in the whole collection about 2.4% have one here.
M18AAP inhibitor: PfM18AAP enzyme inhibition; recombinant PfM18AAP, H-Glu-NHMec fluorogenic cleavage; inhibition, % at 7.35 µM; actives 1.2% (n = 290,000);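 active = inhibition above the campaign mean inhibition over all tested compounds plus 3 SD, cut at about 28% in these data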;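 note: 0% = plate median of test compound wells and 100% = 2 mM ZnCl2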
eIF4E-4G inh: eIF4E/eIF4G interaction inhibition in translation initiation; TR-FRET eIF4E-eIF4GI(517-606) binding, 2 h; inhibition, % at 21.7 µM; actives 0.37% (n = 220,000); AID 782;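 active = inhibition above about 30%, limit read from the data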;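 note: 0% = full FRET control wells and 100% = background wells lacking eIF4GI fragment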
PERK inhibitor: human PERK inhibition, primary cell-based screen; Q9NZJ5; CHO PERK-DD fusion, SEAP luminescence translation reporter; inhibition, % at 5.6 µM; actives 0.17% (n = 220,000);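 active = inhibition above the mean inhibition of all tested compounds plus 3 SD, set separately per screening campaign, cut at about 2.9% in these data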;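 note: PERK kinase domain activated by AP20187 dimerizer at 100 nM; 0% = DMSO with dimerizer and 100% = rapamycin at 8.4 µM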
PABP1 MLLE inh: blocks PAM2 peptide binding to the PABP1 MLLE domain. P11940. GST-MLLE / FITC-PAM2 fluorescence polarization. inhibition, % at 20 µM. actives 0.36% (n = 360,000). AID 588489; in the data active = inhibition above about 35%, passing the limit was not always enough;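 note: plate controls were DMSO wells with GST-MLLE for no effect and wells lacking GST-MLLE protein for full effect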
PABP FP inh: blocks human PABP binding to poly(A) RNA; fluorescence polarization; AID 2014; actives 1% (n = 290,000); P11940; inhibition, % at 35 µM;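 note: calls also rest on retests at 20 µM and on dose response follow-up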
eIF4H inh: inhibitors of RNA binding by human eIF4H. eIF4H fluorescence polarization binding assay. inhibition, % at 35 µM. actives 0.94% (n = 290,000);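 note: calls also rest on retests at 20 µM and on dose response follow-up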
* marks the source's active call; other numbers are inactive results; ? = inconclusive; . = no result shown; [ ] = dose if it differs, or a comment. Unless noted, the rule behind the calls is not given here.

SMILES | M18AAP inhibitor | eIF4E-4G inh | PERK inhibitor | PABP1 MLLE inh | PABP FP inh | eIF4H inh
O=C(COC(=O)c1ccccc1NC(=O)c1ccco1)Nc1ncc(Cl)cc1Cl | 13 | -17 | 0 | -16 | 12 | 2
O=C(O)c1ccc(CNc2ccccc2C(=O)O)cc1 | -3 | -2 | 1 | 0 | 77* | 77*
CCOC(=O)c1[nH]cnc1N=Nc1c(O)ccc2ccccc12 | 2 | 8 | 0 | 51* | -6 | ?
CCOC(=O)CNc1c(-c2ccccc2)nc2ccc(Cl)cn12 | 2 | -6 | 0 | -5 | -15 | -10
O=C(Nc1ccc(N2CCOCC2)c(S(=O)(=O)Nc2ccc(Cl)cc2)c1)c1cnccn1 | 10 | -3 | 1 | 40* | 3 | -4
Cc1nc2ccccn2c1-c1csc(Nc2cccc(C(=O)O)c2)n1 | 31* | . | . | 28 | 9 | -8
CC(C)c1nnc(NC(=O)CSc2nnc(-c3ccco3)o2)s1 | 11 | 5 | 0 | -11 | 8 | -5
O=C(COC(=O)c1cccc(F)c1)NC(=O)NC1CCCC1 | . | . | . | -6 | . | .
Cc1ccccc1N(C(=O)c1csnn1)C(C(=O)NC1CCCC1)c1ccncc1 (stereo unspecified) | -1 | . | . | -1 | 0 | -5
Cc1cc(=O)n2nc(N3CCCC(C(=O)Nc4cccc(C)c4C)C3)sc2n1 (stereo unspecified) | . | . | . | -28 | . | .
CCOC(=O)N1CCN(C2=C(NS(=O)(=O)c3ccc(C)cc3)C(=O)c3ccccc3C2=O)CC1 | 31* | . | . | 8 | 8 | -4
O=C(CCN1C(=O)/C(=C/c2ccccc2)SC1=S)NC1CCS(=O)(=O)C1 (stereo unspecified) | 8 | . | . | 18 | 4 | 0
O=C(CSc1nnc2ccccn12)NNC(=O)c1cccc(Cl)c1 | . | . | . | -2 | . | .
Cc1ccc(-n2c(Cc3cccn3C)nnc2SCC(=O)NCc2ccc3c(c2)OCO3)cc1 | 30* | 2 | 0 | -21 | 7 | 2
Clc1ccc(NCc2cccnc2)cc1 | -1 | . | . | -17 | -2 | -4
O=C(CCC1N=C2c3ccccc3N=C(SCc3ccccc3Cl)N2C1=O)NCc1ccco1 (stereo unspecified) | -3 | 1 | -2 | 1 | 3 | -10
CC(C)(C)c1cc(C(=O)O)n(Cc2ccc(Cl)cc2Cl)n1 | 1 | 3 | 0 | 6 | 3 | -4
Cc1cc(C(=O)OCC(=O)N2CC(=O)Nc3ccccc32)c(C)n1-c1ccc(F)cc1 | -2 | 1 | -1 | -7 | 0 | 12
CCN1C(N(C)CCc2c[nH]c3ccccc23)=N[C@@H](c2cccc(C(F)(F)F)c2)C(C(=O)OC)=C1C | . | . | . | -138 | . | .
CCC(C)n1c(-c2ccco2)nc2nc3ccccc3nc21 (stereo unspecified) | 3 | -7 | 0 | . | 101* | ?
N#CCC(=O)N/N=C\c1ccc(OC/C=C/c2ccccc2)cc1 | 13 | . | . | 3 | 5 | 11
CCOC(=O)c1c(=O)n(O)c2ccc(C)cc2[n+]1[O-] | 6 | -4 | 1 | -54 | 125* | 104*
CCOc1ccc2[nH]cc(C(=O)N3CCN(C4CCCCC4)CC3)c(=O)c2c1 | 7 | . | 0 | -1 | . | .
Cc1sc2ncnc(N3CCC(C(=O)N4CC(C)SC4=Nc4ccc(Cl)cc4)CC3)c2c1C (stereo unspecified) | . | . | . | 7 | . | .
COc1ccc(NC(=O)Cn2nnc(-c3ccccc3NC(=O)C3CC3)n2)cc1 | -1 | 0 | -1 | 2 | 1 | -9
SMILES | M18AAP inhibitor | eIF4E-4G inh | PERK inhibitor | PABP1 MLLE inh | PABP FP inh | eIF4H inh
CCCCCN1C=CC(=C2C(=O)c3ccccc3C2=O)C=C1 | 3 | 3 | 0 | -3 | 1.7* | 88*
Cc1c(CCO)c(=O)n2c([nH]c3ccccc32)c1C#N | 7 | . | . | -2 | 0 | -5
COc1ccc(CC(=O)O/N=C(\N)c2ccccn2)cc1 | 8 | -5 | 3.1* | -14 | 5 | 3
CCN1CCN(C(c2ccc(C(F)(F)F)cc2)c2ccc3cccnc3c2O)CC1 (stereo unspecified) | 6 | . | . | 41* | -15 | 4
Cc1ccc(NC(=S)N/N=C2/CCCCc3ccccc32)cc1 | -2 | -8 | 0 | 42* | 6 | 18
CCCCN(CC)c1nc(N)c(C#N)c(CC#N)c1C#N | -7 | 6 | 0 | -22 | 41 | 39
CN(C)c1oc(-c2ccccc2[N+](=O)[O-])nc1C#N | 7 | 11 | 0 | 42* | 7 | -6
CCNC(=S)NNC(=O)c1csc(CC)c1 | 31* | 3 | 1 | -20 | -2 | 5

Bioassay records: PubChem BioAssay, several laboratories
